TRHR agonist-1: activates the human TRH receptor. TRHR cells, calcium flux fluo-8, FDSS agonist mode. activation, % at 2 µM. P34981. hit rate 0.18% among 360,000; in the data active = activation above about 30%; note: 0% is about no effect
Target sequence (P34981 whole entry, looked up): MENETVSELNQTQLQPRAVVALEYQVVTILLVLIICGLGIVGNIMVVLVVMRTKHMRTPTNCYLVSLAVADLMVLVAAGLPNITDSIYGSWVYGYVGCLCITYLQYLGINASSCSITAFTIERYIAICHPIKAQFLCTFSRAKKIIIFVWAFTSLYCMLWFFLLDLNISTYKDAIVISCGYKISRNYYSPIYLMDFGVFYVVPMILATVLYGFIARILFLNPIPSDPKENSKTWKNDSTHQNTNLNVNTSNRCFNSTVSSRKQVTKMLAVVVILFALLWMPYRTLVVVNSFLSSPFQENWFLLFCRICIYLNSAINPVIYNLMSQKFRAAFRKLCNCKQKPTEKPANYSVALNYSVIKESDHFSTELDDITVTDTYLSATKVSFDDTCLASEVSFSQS
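Steps: seed TRHR cells overnight; add fluo-8 no-wash Ca dye, RT 30 min–1.5 h; record 10 s baseline; pin-transfer compounds; monitor fluorescence 1 cycle/s for the agonist window. Calcium increases flag candidate agonists.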
TRHR enhancer-1: allosterically enhances the human TRH receptor | TRHR cells, fluo-8 calcium fluorescence, EC20 TRH enhancement | P34981 | AID 493056 | hit rate 0.66% among 360,000 | enhancement, % at 2 µM; in the data active = enhancement above about 30%; note: 0% is about no effect
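Enhancer read-out: after compound pinning and an initial kinetic agonist-mode read, an EC20 of TRH (10 nM final) was injected and fluo-8 calcium signal (Ex 480/Em 530) followed at 1 s/cycle for 100 cycles in TRHR-expressing cells.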
D1 antag: antagonists of human D1 dopamine receptor | hit rate 3.2% among 360,000 | HEK293 TREx D1 cells, calcium flux, dopamine EC80; active compounds read low | AID 504652 | activity change, negative = inhibition, % at 10 µM; in the data active = activity change below about -30%; note: % is set by controls: 0 for no effect and ±100 for the full control effect
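Inducible Hek293 Trex D1 cells (tetracycline, overnight, 30 C). Calcium dye 30–90 min RT. Antagonist mode: EC80 dopamine added after 180 s compound read.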
D1 potentiator: enhances dopamine response at the human D1 receptor | potentiation, % at 10 µM | hit rate 0.036% among 360,000 | HEK293 TREx D1 cells, calcium flux, dopamine EC20 potentiation | P21728; in the data active = potentiation above about 30%; note: 0% is about no effect
D1 ag: human D1 receptor agonism; hit rate 1% among 360,000; P21728; HEK293 T-REx D1 cells, calcium flux, agonist mode; AID 504660; activation, % at 2 µM; in the data active = activation above about 30%; note: 0% is about no effect
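Inducible HEK293 T-REx D1 cells, force-coupled to calcium signalling, were plated at 4000 cells/well with tetracycline and held overnight at 30 C. After no-wash calcium dye loading, compound-evoked calcium rise over 180 s flagged agonists.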
Epigenetic reg: epigenetic control regulation, reporter derepression | hit rate 0.2% among 280,000 | murine LDR cells, GFP reporter derepression, 30 h | Potency, µM (top dose mostly 53.9 µM), for the others: at the highest dose GFP activation, hits mostly activators; note: potency is the fitted concentration of half-maximal effect; % of control where 0% means no effect; nearly all actives have a fitted effect of over 60% in size
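GFP-positive cell count by laser-scanning cytometry (objects 20–120 um) after 30 h, 37 C compound exposure of murine LDR cells; reporter is CMV-GFP integrated at a silenced locus, inducible by HDAC or DNMT inhibitors.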
TRHR enhancer-2: human TRH receptor allosteric enhancement confirmation; shares compounds with TRHR enhancer-1; TRH receptor cell assay, enhancer confirmation qHTS; activity change, negative = inhibition, % at 46.1 µM; 970 tested, under 10 active;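 note: compound effect scored on response to added TRH at EC20 of 10 nM; 0% is about no effect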
TRHR agonist-2: confirmation of human TRH receptor agonists. Potency, µM (series often up to 46.1 µM), for the others: top-dose activation, hits mostly activators. shares compounds with TRHR enhancer-1. TRHR-expressing cells, agonist activation read-out. hit rate 8% among 970; note: potency is the fitted concentration of half-maximal effect; 0% is about no effect; nearly all actives have a fitted effect of over 75% in size
The depositor's hits bear a star; ? = inconclusive; . = no result shown; ! = not confirmed by another sample; [ ] = another dose, or the depositor's remark. In the library only some 4.6% were active in any assay of this set; here they are far more common. Unless noted, calls come from the whole dose curve; as a rule, active = well fitted curve in the direction sought with a large enough effect; inconclusive = small, poorly fitted or top-dose-only effect, or another doubt; inactive = no such curve, though single readings can be large; an effect the other way counts as inactive or inconclusive.

SMILES	TRHR agonist-1	TRHR enhancer-1	D1 antag	D1 potentiator	D1 ag	Epigenetic reg	TRHR enhancer-2	TRHR agonist-2
CCOC(=O)N1CCN(S(=O)(=O)c2ccc(OC)c(OC)c2)CC1	1	-5	1	1	0	-1%	.	.
CCOC(=O)[C@]1(C(NC(=O)OC)c2cccc(F)c2)CCCC1=O (some centres undefined)	.	.	.	.	.	0%[10.1 µM]	.	.
Cc1c(NC(=O)CN2C(=O)NC(C)(c3ccccc3)C2=O)c(=O)n(-c2ccccc2)n1C (centres undefined)	0	48*	-32*	-5	3	-1%	-2	0%
NS(=O)(=O)c1ccc(CCNC(=O)CNCCc2ccccc2)cc1	-1	-4	16	-6	1	.	.	.
Cc1ccc(S(=O)(=O)NCc2ccc(C(=O)NC3CCCCC3)cc2)cc1	0	77*	4	11	3	.	-6	0%
O=S(=O)(c1ccc2c(c1)OCCO2)N1CCN(S(=O)(=O)c2cccc(Cl)c2F)CC1	0	0	5	-4	8	.	.	.
CCC(=O)NC1=C(NC(C)c2ccccc2)C(=O)c2ccccc2C1=O (centres undefined)	0	50*	5	5	3	-3%	-5	2%
CC1=C(C(=O)Nc2cccnc2)C(c2cccc(O)c2)n2nc(SCc3ccccc3)nc2N1 (centres undefined)	0	-6	-2	-5	1	-1%	.	.
CC(=O)NS(=O)(=O)c1ccc(NC(=O)c2ccc(Cl)cc2[N+](=O)[O-])cc1	0	50*	-7	-1	2	-1%[10.1 µM]	-6	5%
CC(NC(=S)NC(=O)c1ccccc1Br)c1ccccc1 (centres undefined)	0	47*	21	-4	2	.	-4	-1%
COc1ccc(-c2cc(CCCC(=O)NCCc3ccccc3)no2)cc1	0	12	-8	0	12	-1%	.	.
Cc1ccc(C(=O)CN2C(=O)NC3(CCc4ccccc43)C2=O)s1 (centres undefined)	-1	58*	14	-1	-1	.	-2	-1%
O=C(Nn1cnnc1)c1cccc(S(=O)(=O)N2CCOCC2)c1	102*	5	1	0	7	0%	5	-1%
Cc1c(Nc2nc(-c3cccc([N+](=O)[O-])c3)cs2)c(=O)n(-c2ccccc2)n1C	0	48*	2	-3	0	-1%	-1	1%
CCn1cc(C(=O)N(C)c2cc(C)ccc2OC)c2cc(OC)c(OC)cc2c1=O	0	-5	-10	0	1	.	.	.
O=C(O)Cn1nc(-c2ccc(Cl)cc2)ccc1=O	1	-4	-3	3	1	.	.	.
Nc1nonc1-n1nnc(C(=O)N/N=C/c2ccncc2)c1CSc1ccc(Cl)cc1	0	-7	-28	-6	5	.	.	.
Nc1nc(SCC(=O)N2CCCC2)[nH]c(=O)c1-c1ccccc1	0	0	5	-2	0	0%	.	.
CCc1cccc(C)c1NC(=O)c1cc(C)nc2c1c(C)nn2-c1cccc(Cl)c1C	1	15	5	-7	1	-1%	.	.
CCCCOC(=O)C1[C@H]2C(=O)N(Cc3cccs3)C[C@]23C=C[C@H]1O3 (some centres undefined)	0	6	-2	-2	0	4%	.	.
CCC(=O)Nc1ccc(S(=O)(=O)N2CCCCC2)cc1OC	1	44*	-4	0	2	-1%	-7	-1%
COc1cc2c(cc1OC)C(COc1ccc(F)cc1)N(C(=O)c1cccc(F)c1)CC2 (centres undefined)	0	-4	-23	-2	1	2%	.	.
Cn1cnc(S(=O)(=O)N2CCN(c3cccc(Cl)c3)CC2)c1	0	9	-8	1	-2	.	.	.
CCCCN(c1ccccc1)S(=O)(=O)c1cc2c3c(c1)C(C)C(=O)N3CCC2 (centres undefined)	0	0	.	0	-4	4%	.	.
O=C(C[n+]1cccc2ccccc21)c1ccc(Br)cc1	0	-9	-5	-3	4	.	.	.
SMILES	TRHR agonist-1	TRHR enhancer-1	D1 antag	D1 potentiator	D1 ag	Epigenetic reg	TRHR enhancer-2	TRHR agonist-2
COc1cccc(SCC2(O)CCN(C(=O)c3ccc(Cl)cc3)CC2)c1	0	59*	0	-1	3	-2%[10.1 µM]	-5	0%
COc1ccc(CCNc2oc(/C=C/c3ccc(OC)c(OC)c3)nc2C#N)cc1	-1	9	2	-2	-2	-3%	.	.
CCCN1CCN(CCCNC(=O)CN2C(=O)c3cccnc3Oc3ccc(Cl)cc32)CC1	-1	2	-3	3	6	.	.	.
O=C(COC(=O)C1CC1)Nc1ncc(Cl)cc1Cl	1	5	-4	12	4	.	.	.
COc1ccc(C(=O)NCc2nnnn2-c2ccc(C)c(C)c2)cc1	-1	68*	-2	-2	0	-2%	-3	0%
O=C(NCCc1ccc(F)cc1)C(=O)NCC(c1cccs1)S(=O)(=O)c1ccc(F)cc1 (centres undefined)	0	-7	.	-3	4	1%	.	.
N#C/C(=C(/O)c1ccccc1F)c1nc2cc(C(F)(F)F)ccc2s1	1	41*	-15	-3	2	-1%	-1	-1%
CCN1CCN(C(c2cccc(Cl)c2)c2c(O)cc(C)n(CCOC)c2=O)CC1 (centres undefined)	0	-6	-13	4	-1	0%	.	.
CCOc1ccc(CCNC(=O)CN2N=C(c3ccccc3)CCC2=O)cc1OCC	-1	0	10	0	-5	0%	.	.
Cc1cccc(CNC(=O)CCCN2C(=O)c3cccnc3Oc3ccccc32)c1	0	9	11	-1	0	-1%	.	.
COc1cnc(-c2ccccc2)nc1Oc1cccc(C)c1	0	59*	3	0	5	0%	-6	3%
CCCc1cc(C(=O)N2CCCC(C(=O)c3cccc4ccccc34)C2)n(C)n1 (centres undefined)	-1	46*	-3	-4	4	3%	-9	1%
O=c1cc(-c2ccccc2)nc(SCc2nc(-c3ccc(Cl)cc3)no2)[nH]1	0	3	-4	-3	0	-2%	.	.
Cn1c(N)c(C(=O)COC(=O)CCC2CCCCC2)c(=O)n(C)c1=O	0	46*	21	3	19	-1%	1	-1%
O=S(=O)(c1ccc2c(c1)CCN2)N1CCCCCC1	1	3	-9	-3	3	9%	.	.
CCOCCc1nn2c(=O)cc(COC(=O)c3ccc4c(c3)OCO4)nc2s1	-1	17	-3	-9	8	0%	.	.

High-throughput results as filed in PubChem.
